Results published in PubChem BioAssay (Tox21).
Inconclusive results are not listed. Activity calls are given as the source filed them. The call rests on the fitted dose curve.

target: Peroxisome proliferator-activated receptor delta (Homo sapiens) (UniProt Q03181); experiment: qHTS assay to identify small molecule agonists of the peroxisome proliferator-activated receptor delta (PPARd) signaling pathway (AID 743212); details: HEK293H PPARd-UAS-bla, beta-lactamase FRET ratio, 17 h; series mostly up to 62.6 µM; activation: at the top concentration;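 further: HEK293H cells with PPARd UAS beta-lactamase reporter GeneBLAzer system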
Summary of the method: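 Steps: seed PPARd-bla HEK293H cells; incubate 5 h, 37 C, 5% CO2; add compounds in DMSO; incubate, 37 C; add LiveBLAzer B/G FRET substrate; hold 2 h at room temperature; measure fluorescence.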
On the % scale 0 is the no-effect control and ±100 the full control effect.

Chain of Peroxisome proliferator-activated receptor delta (Homo sapiens) (Q03181 whole entry, looked up): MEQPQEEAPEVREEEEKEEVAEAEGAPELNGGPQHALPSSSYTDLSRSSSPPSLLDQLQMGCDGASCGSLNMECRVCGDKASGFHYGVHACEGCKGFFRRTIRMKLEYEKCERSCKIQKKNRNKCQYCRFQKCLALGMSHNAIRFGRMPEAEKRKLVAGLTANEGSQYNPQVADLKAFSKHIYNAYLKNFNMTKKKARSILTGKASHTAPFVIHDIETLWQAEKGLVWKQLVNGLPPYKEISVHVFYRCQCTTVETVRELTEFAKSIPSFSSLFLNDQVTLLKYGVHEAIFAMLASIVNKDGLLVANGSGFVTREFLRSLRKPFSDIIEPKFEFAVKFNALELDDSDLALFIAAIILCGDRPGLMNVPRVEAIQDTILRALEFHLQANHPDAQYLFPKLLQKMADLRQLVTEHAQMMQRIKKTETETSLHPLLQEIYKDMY

Compound	activation
Cc1ccc(OC(=O)CC(C)C)cc1	1.32% (inactive)
CCO/C=C1\N=C(c2ccccc2)OC1=O	0.7% (inactive)
CC[C@@]1(c2ccccc2)NC(=O)N(C)C1=O	-3% (inactive)
O=C(O)P(=O)(O)O	-0.621% (inactive)
CC1(C)S[C@@H]2[C@H](NC(=O)Cc3ccccc3)C(=O)N2[C@H]1C(=O)O (tested in a mixture with another compound)	-1.73% (inactive)
Cc1ccc(S(=O)(=O)NC(=O)NN2CC3CCCC3C2)cc1 (stereo not drawn)	-0.643% (inactive)
CCCC(=O)CC	0.129% [at 81.1 µM] (inactive)
CN(C)CCCN(C)C	-1.31% [at 5.95 µM] (inactive)
CC1(C)C(=O)C(C)(C)C1=O	-0.668% (inactive)
C=C(C)C(=O)OCCCC	0.772% [at 81.1 µM] (inactive)
C[C@@H]1CC[C@@]2(OC1)O[C@H]1C[C@H]3[C@@H]4CC[C@H]5C[C@@H](O)CC[C@]5(C)[C@H]4CC(=O)[C@]3(C)[C@H]1[C@@H]2C	0.168% [at 5.95 µM] (inactive)
CCOCCOCCOC(C)=O	-1.08% [at 81.1 µM] (inactive)
CC(O)CCCCn1c(=O)c2c(ncn2C)n(C)c1=O (stereo not drawn)	-2.13% (inactive)
CCOC(=O)CC	0.0661% (inactive)
C=COCCCCO	-0.374% (inactive)
CC/C=C\CCCCCCCCCCOC(C)=O	-0.634% (inactive)
CN1C(CCl)Nc2cc(Cl)c(S(N)(=O)=O)cc2S1(=O)=O (stereo not drawn)	1.57% (inactive)
CC(=O)SCC(CC(=O)c1ccc(C)cc1)C(=O)O (stereo not drawn)	-1.11% (inactive)
CN(C)c1ccncc1	-0.347% (inactive)
O=S(=O)(O)CC(O)CCl (stereo not drawn)	8.68% (inactive)
N[C@H]1C(O)O[C@H](CO)[C@@H](O)[C@@H]1O (stereo partly drawn)	2.86% (inactive)
C=CCN1CCc2nc(N)sc2CC1	5.44% (inactive)
Cc1ccc(O)c([N+](=O)[O-])c1	-0.255% [at 81.1 µM] (inactive)
